CCHF vOTU inh = CCHFV vOTU protease inhibitors, primary screen, biochemical, Pep-AMC substrate, fluorescence; Crimean-Congo hemorrhagic fever virus L polyprotein viral ovarian tumor (vOTU) protease …; inhibition, % at 11.5 µM; 370,000 compounds, 0.55% hits; note: 0% = vehicle wells with enzyme and 100% = no enzyme wells
RecA splice inh = Mtb RecA intein splicing inhibitors, primary screen, biochemical, fluorescence, HTS; cell-free RecA intein splicing; 290,000 compounds, 0.75% hits; Protein RecA (Mycobacterium tuberculosis (strain ATCC 25618 / H37Rv)), P9WHJ3; inhibition, % (no concentration beside the values); AID 2221, 2009; in the data active = inhibition above about 30%;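 note: 0% = vehicle wells and 100% = reference inhibitor control wells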
GDH-TPI counter-1 = GDH-TPI coupling enzyme inhibitors, primary screen, artefact control for M. tuberculosis FBA inhibitor project, biochemical, absorbance, full deck. GDH-TPI coupled enzyme counterscreen, NADH absorbance. inhibition, % at 4.8 µM. 360,000 compounds, 1.2% hits;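 note: 0% = DMSO wells and 100% = wells lacking the enzyme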
3CLpro inhibitor = SARS-CoV 3CLpro protease inhibitors, primary screen, biochemical, quenched FRET; recombinant SARS-CoV 3CLpro, quenched FRET peptide cleavage; 290,000 compounds, 0.14% hits; inhibition, % at 6 µM; AID 1706, 2009; in the data active = inhibition above about 12%
FBA Mtb inh = Mtb FBA enzyme inhibitors, primary screen, biochemical, fluorescence, strain H37Rv; purified M. tuberculosis FBA, fluorescence read-out; inhibition, % at 1 µM; 360,000 compounds, 2.3% hits; in the data active = inhibition above about 27%;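 note: 0% = vehicle and 100% = reference inhibitor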
VHR inh abs = VHR1 phosphatase inhibitors, primary screen, biochemical, absorbance, uHTS. Dual specificity protein phosphatase 3 (Homo sapiens), P51452. recombinant VHR phosphatase, pNPP absorbance. inhibition, % at 13.3 µM. 290,000 compounds, 0.52% hits; in the data active = inhibition above about 50%
Target sequence (P51452 whole entry, looked up): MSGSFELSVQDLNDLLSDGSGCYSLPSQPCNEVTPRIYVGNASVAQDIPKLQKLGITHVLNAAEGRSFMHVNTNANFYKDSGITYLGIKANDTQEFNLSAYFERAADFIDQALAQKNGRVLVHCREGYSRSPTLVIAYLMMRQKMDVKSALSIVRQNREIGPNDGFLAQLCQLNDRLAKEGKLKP
Mtb FBA inh conf = M. tuberculosis aldolase blockers, biochemical, fluorescence, strain H37Rv, confirmation; inhibition, % at 1 µM; purified M. tuberculosis FBA, fluorescence read-out; shares compounds with FBA Mtb inh; 5,600 compounds, 78% hits; in the data active = inhibition above about 27%;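 note: 0% = vehicle wells and 100% = reference inhibitor wells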
GDH-TPI counter-2 = GDH-TPI coupling enzyme inhibitors, artefact control for M. tuberculosis FBA inhibitor project, biochemical, fluorescence, high throughput; shares compounds with FBA Mtb inh; GDH-TPI coupled enzyme counterscreen; inhibition, % at 1 µM; 5,600 compounds, 81% hits; AID 652141, 2013; in the data active = inhibition above about 10%
* marks the source's active call; other numbers are inactive results; · = no result shown; + = active, no number. The list is not random: actives were taken first. Their share in the collection is about 4.7%. Cut-off read from the data, not from the text of the source, unless noted: active = inhibition above about 30%; inactive = the rest.

SMILES | CCHF vOTU inh | RecA splice inh | GDH-TPI counter-1 | 3CLpro inhibitor | FBA Mtb inh | VHR inh abs | Mtb FBA inh conf | GDH-TPI counter-2
O=c1[nH]c2ccc(Cl)cc2c(O)c1Cc1ccccc1 | -13 | -5 | 12 | 2 | 35* | -1 | + | 193*
CCCN(c1ccccc1F)S(=O)(=O)c1cc(-c2cc(C)no2)ccc1OC | 19 | 13 | 4 | 1 | -2 | 12 | · | ·
CCCCCCc1c(C)c2ccc(OCC(=O)N[C@@H](Cc3ccccc3)C(=O)O)cc2oc1=O | 4 | 12 | 12 | 7 | 73* | -20 | + | +
CCOC(=O)N1CCN(Cc2nc3cc(NC(=O)CC)ccc3n2C)CC1 | -14 | 0 | 2 | 1 | 6 | 2 | · | ·
Cc1ccc(/C=N/NC(=O)c2cccnc2)o1 | -1 | -3 | 17 | 3 | -1 | -19 | · | ·
CCOC(=O)C1=C(C)N=C2SCCC(=O)N2C1c1ccc(OC)cc1 (configuration not stated) | · | 4 | · | 1 | · | 26 | · | ·
Cc1cc(C)n2cc(CSc3ncccc3C(=O)O)nc2n1 | -27 | -1 | 1 | -1 | 82* | 19 | 199* | 179*
O=c1nc2ccccn2c2ccc(S(=O)(=O)N3CCCCC3)cc12 | -85 | 0 | 11 | 1 | 99* | 6 | 111* | 85*
Cc1nc2cc[nH]n2c(=O)c1CCc1ccccc1 | 3 | · | · | · | · | · | · | ·
N#C/C(=C\c1c(Oc2ccccc2F)nc2ccccn2c1=O)C(=O)NC1CCS(=O)(=O)C1 (configuration not stated) | -31 | -175 | 4 | 0 | 28* | 17 | 106* | 84*
Cc1cc(C)n(CCNC(=O)c2ccc3c(c2)OCO3)n1 | 1 | · | 4 | 0 | 0 | 2 | · | ·
Cc1c(CC(=O)O)c(=O)oc2cc(OCc3ccc(Br)cc3)ccc12 | -58 | 1 | 17 | -1 | 86* | 26 | 139* | 122*
COCCNC(=O)[C@H]1N2C(=O)c3ccccc3C2SC1(C)C (some centres not stated) | 7 | -2 | -6 | 4 | 0 | 2 | · | ·
CCN1/C(=C/C=C/c2sc3ccccc3[n+]2CC)Sc2ccccc21 | · | 20 | 15 | · | 5 | · | · | ·
Cc1ccc(/C=N/Nc2ccc(C(=O)O)cc2)o1 | 11 | -4 | 20 | 7 | 2 | 6 | · | ·
COC(=O)C1=CN(Cc2ccc(OC)cc2)C=C(C(=O)OC)C1c1ccsc1 | -110 | -99 | 2 | 6 | 98* | 2 | 131* | 86*
COc1ccc2c(C)c(CC(=O)N3CCN(C(=O)C4COc5ccccc5O4)CC3)c(=O)oc2c1C (configuration not stated) | -61 | -3 | 9 | -4 | 78* | 7 | 162* | 131*
CCc1cc2ccc(C)cc2nc1SCC(=O)Nc1cc(OC)c(OC)cc1C(=O)O | -15 | -7 | 12 | 2 | 47* | 1 | -11 | -9
COc1cc(C=NNC(=O)c2ccccc2-n2cccc2)ccc1O | 6 | · | 19 | · | 3 | · | · | ·
CCNC(=O)CSc1nnc(-c2cccc(S(=O)(=O)N3CCOCC3)c2)o1 | -5 | · | -1 | · | 5 | · | · | ·
CN(C)c1ccc(-c2ccnc3c2CC(C)(C(=O)NCc2ccco2)O3)cc1 (configuration not stated) | -21 | · | 14 | · | 31* | · | 73* | 52*

From PubChem BioAssay
